The campaign covered roughly 640,000 compounds. About 9,300 (1.5%) were called active. Rule as the data show it: active = inhibition above about 32%; inactive = the rest. The full list was thinned out, with actives kept by preference.

The nature of this assay: TEAD-YAP interaction inhibition, primary screen, TEAD-YAP interaction inhibitor project, luminescence, HEK-TIYL cells (AID 1259422).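 Also: 0% = median of test compound wells and 100% = reference inhibitor wells.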 As to conditions: TEAD-Gal4/YAP UAS-luciferase luminescence, at 9.12 µM, stronger effect = higher value.
For `COc1ccccc1NC(=O)Cn1ccc2ccccc2c1=O`, the inhibition was -0.57% (inactive).

For the molecule `c1ccc2nc(-c3nc4ccccc4s3)ccc2c1`, the inhibition is 50.1% (active).

Turning to `Cc1cc2nnn(C[C@@H](C)NC(=O)Cc3ccccc3)c2cc1C`, the inhibition is -20.1% (inactive).

With `Cc1csc(NC(=O)c2ccc(I)cc2)n1`, the inhibition is -17.9% (inactive).

`O=C1CCC(=O)N1CC(=O)N(Cc1ccccn1)c1nc2ccccc2s1`: the inhibition was 18.1% (inactive).

Take `CCOC(=O)CC1NCC2c3ccccc3CCN2C1=O` (stereo not given): the inhibition was 2.64% (inactive).

Take `Fc1ccc(CN2CCOCC2)cc1F`: the inhibition was -5.29% (inactive).

On to `CCCn1c(=O)[nH]c2c(C(N)=O)nc(-c3cn(C)nc3C)nc21`, for which the inhibition is -23% (inactive).

For `COc1ccc(Nc2nc(C)nc3sc(C)cc23)c(OC)c1`, the inhibition was 46% (active).

Consider `CCOc1ccc(/C=C(\C#N)c2nc3ccccc3c(=O)[nH]2)cc1OC`, for which the inhibition is -0.7% (inactive).

Turning to `CN(C)c1ccc(/C=N/Nc2nc(-c3ccccc3)cs2)cc1`, the inhibition is -3.84% (inactive).

With `O=C1C(Nc2ccc(O)cc2)=C(n2nnc3ccccc32)C(=O)c2ccccc21`, the inhibition is 27.1% (inactive).

For `O=C(Nc1cccc(NC(=O)c2cccc(Cl)c2Cl)c1)c1ccco1`, the inhibition was -0.83% (inactive).

Take `CC(=O)Nc1ccc(S(=O)(=O)Nc2ccc(-c3nc4cccnc4s3)cc2)cc1`: the inhibition was 7.3% (inactive).

As to `COc1ccc(-c2nc(Nc3cc(OC)c(OC)c(OC)c3)c3[nH]cnc3n2)cc1`, the inhibition is 54% (active).

For the molecule `CN(C)C(=O)c1cc(-c2cn[nH]c2)ccc1NC(=O)OCc1ccccc1`, the inhibition was -2.11% (inactive).

With `Cc1nc(NC(=O)c2ccc3c(c2)CCCC3)sc1C`, the inhibition was 53.4% (active).

With `COCCCNc1ncnc2sccc12`, the inhibition is -4.31% (inactive).

Regarding `CCOC(=O)C1=CN(Cc2ccc(Cl)cc2)C=C(C(=O)OCC)C1c1cccc(OCc2ccccc2)c1`, the inhibition was 5.47% (inactive).

As to `COc1ccc(Nc2cc(=O)oc3ccccc23)cc1`, the inhibition is 36.2% (active).

For `O=C(N/N=C/c1ccc([N+](=O)[O-])o1)c1ccc(Cl)cc1Cl`, the inhibition was 44.6% (active).

Regarding `Cc1ccc2oc(-c3ccc(C)c(NC(=O)c4ccc([N+](=O)[O-])o4)c3)nc2c1`, the inhibition was -28.6% (inactive).

In the case of `C/C(=N\NC(=O)c1ccccc1I)c1ccc(O)cc1`, the inhibition is -8.63% (inactive).

With `N=C1C(c2nc3ccccc3s2)=C(O)CN1c1cccc(F)c1`, the inhibition is 31.9% (active).

For `CCOc1ccc(C2C(C#N)=C(N)N(N(C)C)C3=C2C(=O)CC(c2ccccc2)C3)cc1` (stereo not given), the inhibition is 17.9% (inactive).

For `CC(C)N(C)C1CCN(S(=O)(=O)c2cccc([N+](=O)[O-])c2)CC1`, the inhibition is -1.4% (inactive).

In the case of `COc1ccc(CC(=O)c2ccc(OC)cc2)cc1`, the inhibition was -37.9% (inactive).

With `O=C(Nc1ccc2c(c1)OCCO2)C(=O)Nc1ccc2nc3n(c(=O)c2c1)CCCCC3`, the inhibition is -4.8% (inactive).

For `Cn1c(SCC(=O)c2ccc3c(c2)OCO3)nnc1-c1cccs1`, the inhibition was -1.64% (inactive).

Turning to `N/C(=N/OC(=O)c1ccccc1I)c1nonc1N`, the inhibition is -2.53% (inactive).

These data come from PubChem BioAssay AID1259422 (The Scripps Research Institute Molecular Screening Center, 2018).
